According to PubChem BioAssay (EPA / NIEHS):
Inconclusive results are not listed. The source made the active and inactive calls. The calls were made as follows: active = hit-call score of the fitted dose curve at least 0.9, where 1 is the maximum; inconclusive = response in the unintended direction; inactive = score below 0.9.

system: guinea pig Leukotriene B4 Receptor (LTB4), gene 100379538; assay: NVS_GPCR_gLTB4: NovaScreen (NVS) G Protein-Coupled Receptor Assay for guinea pig Leukotriene B4 Receptor (LTB4) (AID 2283247)
Method in brief: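 Membranes from guinea pig spleen incubated 2 h with radioligand and compound; bound counts measured by filtration and scintillation. Screened first at 25 uM in duplicate, then actives titrated to a 50 uM top concentration relative to DMSO.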

Structure (SMILES)	outcome	AC50
COCCOC[C@H](CC1(C(=O)NC2CCC(C(=O)O)CC2)CCCC1)C(=O)Oc1ccc2c(c1)CCC2 (stereo not given in full)	inactive	
CCCCC(CC)COC(=O)CC(C(=O)OCC(CC)CCCC)S(=O)(=O)O (stereo not given)		6.15 µM (active)
CNC(=O)[C@H]1O[C@@H](n2cnc3c(NCc4cc(Cl)ccc4OCc4cc(C)no4)ncnc32)[C@H](O)[C@@H]1N		25 µM (active)
C=CCc1ccc(O)c(OC)c1	inactive	
COc1cc(S(=O)(=O)O)c(C)cc1N=Nc1c(O)ccc2cc(S(=O)(=O)O)ccc12	inactive	
